# Experimental data reported in the supplement of paper PMC10646978.
# ± gives the standard deviation.
# Columns and labels:
# Settings in all cases: modulator concentration 10 µM
# [1] = tested on: RAW-Dual (murine macrophage reporter line); assay: NF-kB reporter (SEAP) activity fold change vs agonist alone; higher = enhanced NF-kB activity
# Outline: (§1)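 RAW-Dual murine macrophage reporter cells were plated at 50 000 per well in 384-well plates, pin-transferred compound to 10 μM final, and pre-incubated for 1 hour at 37 °C before a PRR agonist was added and the cells incubated overnight. NF-κB activity was read from supernatant SEAP with QUANTI-Blue at 620 nm absorbance, and IRF activity from Lucia luciferase with QUANTI-Luc by luminescence. Each signal was expressed as fold change by dividing by the mean agonist-only control on the same plate. Two replicate plates were averaged, with errors obtained by propagation.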
# [2] = tested on: RAW-Dual (murine macrophage reporter line); assay: IRF reporter (Lucia luciferase) activity fold change vs agonist alone; higher = enhanced IRF activity
# Outline: as §1
# [3] = tested on: RAW-Dual (murine macrophage reporter line); assay: viability score (confluency relative to resting cells, overnight) (fraction); higher = more viable, active = viable (0.7 or more)
# Outline: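 In 384-well plates, RAW-Dual macrophages received compound at a final 10 μM overnight. Two confluency masks were then made with IncuCyte software from IncuCyte images of all imaged wells. The viability score is defined as confluency relative to resting cells. Passing the cutoff required both masks to lie above 70% of resting cells.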
# [4] = agonist: CpG ODN 1826 0.5 ug/mL
SMILES,"NF-kB reporter [1, 4]",NF-kB reporter ([1]; agonist: LPS 0.1 ug/mL),NF-kB reporter ([1]; agonist: MPLA […]),IRF reporter ([2]; agonist: 3'3'-cGAMP 10 ug/mL),IRF reporter ([2]; agonist: LPS 0.1 ug/mL),IRF reporter ([2]; agonist: MPLA […]),viability score [3]
CSCCC(NC(=O)C(=Cc1ccccc1)NC(=O)c1ccco1)C(=O)O (stereo not given),0.764 ± 0.066,0.842 ± 0.054,0.936 ± 0.081,1.05 ± 0.05,1.33 ± 0.081,1.49 ± 0.14,1 (active)
COc1cccc(-c2csc(NC(=O)C3CC3)n2)c1,1.16 ± 0.19,1.44 ± 0.11,1.31 ± 0.17,1.19 ± 0.053,1.26 ± 0.26,1.35 ± 0.14,1 (active)
Cc1ccc(-n2nnc3c(=O)n(CC(=O)N4CC(C)OC(C)C4)cnc32)cc1Cl (stereo not given),1.12 ± 0.096,1.09 ± 0.089,0.885 ± 0.047,1.09 ± 0.057,1.14 ± 0.079,1.14 ± 0.34,0.976 (active)
COc1ccccc1OCC(O)CN1CCN(CC(=O)Nc2c(C)cccc2C)CC1.Cl.Cl (stereo not given),0.724 ± 0.11,0.982 ± 0.19,0.991 ± 0.064,0.908 ± 0.064,1.05 ± 0.23,0.931 ± 0.16,0.991 (active)
NS(=O)(=O)c1cc(Cl)c(Cl)c(S(N)(=O)=O)c1 [Prestw-809],1.15 ± 0.13,1.02 ± 0.083,0.953 ± 0.046,0.916 ± 0.067,0.92 ± 0.093,0.911 ± 0.16,1 (active)
COc1ccc(Oc2coc3cc(OC(=O)c4ccc(Cl)c([N+](=O)[O-])c4)ccc3c2=O)cc1,0.82 ± 0.063,0.981 ± 0.052,1.08 ± 0.094,0.892 ± 0.048,1.29 ± 0.08,1.43 ± 0.14,1.02 (active)
COc1ccc(-n2c(=O)c3c4c(sc3n3c(SC)nnc23)CCCC4)cc1,1.16 ± 0.13,1.06 ± 0.074,1.14 ± 0.044,0.971 ± 0.18,0.96 ± 0.04,0.921 ± 0.064,1 (active)
CC(C)(C(=O)c1cccnc1)c1cccnc1 [Prestw-904],1.05 ± 0.092,0.894 ± 0.073,0.939 ± 0.057,0.995 ± 0.054,0.956 ± 0.12,0.901 ± 0.23,0.997 (active)
Clc1cccc(C=Nc2ccc(N=Cc3cccc(Cl)c3Cl)cc2)c1Cl,0.979 ± 0.081,1.08 ± 0.07,1 ± 0.04,0.815 ± 0.059,1.05 ± 0.056,1.09 ± 0.12,1 (active)
CCN(CC)c1ccc(C=NNC(=O)c2ccc(O)cc2)c(O)c1,2.52 ± 0.2,1.31 ± 0.089,5.86 ± 0.2,0.2 ± 0.0075,0.845 ± 0.038,0.758 ± 0.12,0.577 (inactive)
Cc1n[nH]c(C)c1S(=O)(=O)N1CCCN(C(=O)Cc2ccccc2Cl)CC1,1.03 ± 0.051,1.14 ± 0.11,1 ± 0.18,1.05 ± 0.053,1.21 ± 0.074,1.26 ± 0.11,0.979 (active)
CC#CC(=O)Nc1ccc(N2CCOCC2=O)c(C)c1,0.993 ± 0.062,1.01 ± 0.086,1.01 ± 0.092,0.961 ± 0.058,0.913 ± 0.084,0.865 ± 0.14,1.01 (active)
CC12C=CC(CO)(O1)C1C(=O)NC(=O)C12 (stereo not given),1.26 ± 0.1,1.07 ± 0.066,0.838 ± 0.082,0.907 ± 0.047,0.469 ± 0.027,0.32 ± 0.027,0.783 (active)
COc1ccc(C)c2sc(NC(=O)c3ccco3)nc12,1.18 ± 0.089,0.847 ± 0.068,1.11 ± 0.031,0.863 ± 0.078,0.845 ± 0.061,0.882 ± 0.073,0.971 (active)
NC(=NOC(=O)C(c1ccccc1)C1CCCC1)c1ccccn1 (stereo not given),0.796 ± 0.062,0.857 ± 0.055,1.06 ± 0.1,0.613 ± 0.042,1.38 ± 0.083,1.62 ± 0.15,0.982 (active)
O=C(Nc1ncc(S(=O)(=O)c2ccc([N+](=O)[O-])cc2)s1)c1cccs1,1.06 ± 0.11,1.09 ± 0.06,0.914 ± 0.06,0.987 ± 0.03,1.49 ± 0.27,1.18 ± 0.21,1.01 (active)
CC(=O)Nc1ccc(NC(=O)COc2ccc(Br)c(C)c2)cc1,0.902 ± 0.15,1.09 ± 0.097,0.95 ± 0.087,0.997 ± 0.026,1.27 ± 0.36,1.22 ± 0.17,1.01 (active)
c1ccc(-n2nnnc2Sc2ncnc3sc4c(c23)CCCC4)cc1,0.74 ± 0.043,0.481 ± 0.088,0.442 ± 0.027,0.0638 ± 0.0026,0.349 ± 0.095,0.835 ± 0.14,0.994 (active)

SMILES,"NF-kB reporter [1, 4]",NF-kB reporter ([1]; agonist: LPS 0.1 ug/mL),NF-kB reporter ([1]; agonist: MPLA […]),IRF reporter ([2]; agonist: 3'3'-cGAMP 10 ug/mL),IRF reporter ([2]; agonist: LPS 0.1 ug/mL),IRF reporter ([2]; agonist: MPLA […]),viability score [3]
CNC(=O)c1cc(Oc2ccc(NC(=O)Nc3ccc(Cl)c(C(F)(F)F)c3)c(F)c2)ccn1.O,0.151 ± 0.012,0.0887 ± 0.0079,0.42 ± 0.035,0.0171 ± 0.0034,0.0276 ± 0.0016,0.0325 ± 0.0049,0.448 (inactive)
COC(=O)C1=C(C)NC(C)=C(C(=O)OCC(C)C)C1c1ccccc1[N+](=O)[O-] (stereo not given),0.884 ± 0.092,0.81 ± 0.05,0.748 ± 0.075,0.371 ± 0.017,0.783 ± 0.066,0.562 ± 0.052,0.923 (active)
CC1=C(C(=O)Nc2cccc(C)n2)C(c2cccs2)C2=C(CC(C)(C)CC2=O)N1 (stereo not given),1.03 ± 0.18,1.09 ± 0.14,0.869 ± 0.069,0.913 ± 0.027,1.2 ± 0.12,1.25 ± 0.16,1 (active)
COc1cccc(N2CC(C(=O)NC3CCN(c4nccn5c(C)nnc45)CC3)CC2=O)c1 (stereo not given),1.03 ± 0.051,1.06 ± 0.092,0.955 ± 0.088,0.968 ± 0.049,1.17 ± 0.073,1.08 ± 0.11,1.01 (active)
Cc1c(C(=O)NN)sc(-c2ccccc2)c1C#N,0.868 ± 0.071,1.13 ± 0.074,0.987 ± 0.034,0.562 ± 0.071,1.08 ± 0.12,1.43 ± 0.29,0.998 (active)
COc1cc2nccc(Oc3ccc(NC(=O)C4(C(=O)Nc5ccc(F)cc5)CC4)cc3)c2cc1OC.O=C(O)C[C@H](O)C(=O)O,0.56 ± 0.046,0.51 ± 0.026,0.696 ± 0.019,0.103 ± 0.0071,0.317 ± 0.031,0.337 ± 0.027,0.842 (active)
O=C(COc1cccc2ccccc12)NCc1ccncc1,0.804 ± 0.069,1.1 ± 0.06,1.02 ± 0.12,0.981 ± 0.052,1.34 ± 0.12,1.06 ± 0.098,1.01 (active)
CN1CCC(=C2c3ccccc3CCn3c(C=O)cnc32)CC1,0.766 ± 0.11,1.24 ± 0.12,0.971 ± 0.1,0.875 ± 0.04,1.1 ± 0.14,0.943 ± 0.29,1 (active)
N#Cc1cc2c(nc1N1CC(Cn3nc(C4CC4)ccc3=O)C1)CCC2,1.44 ± 0.078,1.21 ± 0.099,1.63 ± 0.24,0.866 ± 0.12,1.03 ± 0.17,1.18 ± 0.34,0.946 (active)
COc1cccc2c1C(=O)c1c(O)c3c(c(O)c1C2=O)C[C@@](O)(C(C)=O)C[C@@H]3O[C@H]1C[C@H](N)[C@H](O)[C@H](C)O1.Cl,0.115 ± 0.0076,0.0574 ± 0.0063,0.0998 ± 0.0052,0.0163 ± 0.004,0.0195 ± 0.0046,0.0153 ± 0.0037,0.0601 (inactive)
O=S(=O)(NC1CC1)c1cnn(-c2ccccc2)c1,0.903 ± 0.048,0.908 ± 0.073,1.08 ± 0.079,1.07 ± 0.062,1.3 ± 0.3,1.52 ± 0.57,0.964 (active)
CC(=O)Nc1ccc(NC(=S)NC(=O)C=Cc2ccc(Cl)cc2Cl)cc1,0.64 ± 0.05,0.741 ± 0.059,0.933 ± 0.095,0.428 ± 0.031,1.33 ± 0.12,1.3 ± 0.22,1 (active)
COc1ccc(-c2cc(=O)c3c(O)cc(O)cc3o2)cc1O,1.38 ± 0.11,1.15 ± 0.056,1.3 ± 0.04,0.641 ± 0.036,0.426 ± 0.076,0.356 ± 0.063,0.985 (active)
CC1(C)C(=O)C2CC3(O)C4=CC(=O)OC(c5ccoc5)C4(C)CCC3C(C)(C2=O)C1CC(=O)O (stereo not given),0.99 ± 0.056,1.04 ± 0.064,1.01 ± 0.081,0.997 ± 0.035,1.51 ± 0.13,1.25 ± 0.14,0.996 (active)
O=C(Nc1cc(C(F)(F)F)cc(C(F)(F)F)c1)c1ccco1,0.816 ± 0.11,1.07 ± 0.061,1.02 ± 0.072,0.715 ± 0.019,1.07 ± 0.23,0.89 ± 0.15,1.01 (active)
NC(=O)c1ncn([C@@H]2O[C@H](CO)[C@@H](O)[C@H]2O)c1O,0.723 ± 0.23,1.08 ± 0.069,0.898 ± 0.05,1.02 ± 0.085,1.04 ± 0.086,1.16 ± 0.094,0.998 (active)
O=C(NCC(O)c1ccc(C(F)(F)F)cc1)c1cc(Br)cs1 (stereo not given),0.931 ± 0.047,0.981 ± 0.077,0.865 ± 0.043,1.14 ± 0.058,1.21 ± 0.077,1.22 ± 0.14,0.66 (inactive)
